In PubChem BioAssay (NCI):
About 83,000 compounds went through this panel and 20% of them were active in at least one assay; those are over-represented in the sample as a whole.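 A percent growth of 40 corresponds to 60% growth inhibition; 0 means no net growth; -100 means all cells died. Active threshold: below 10.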 A number with no mark means an inactive call. Activity calls are given as the source filed them.

These compounds were tested on DU-145 prostate (assay: NCI-60 one-dose screen, 48 h (100 = growth as untreated, 0 = no growth, -100 = all killed)). Conditions: 10 µM unless noted.
With `Brc1ccc2[nH]cc(-c3nc(-c4c[nH]c5ncccc45)cs3)c2c1` the growth was 39.8%.
`Cc1ccc(-c2ccc(Nc3ccccc3)nn2)cc1S(N)(=O)=O` gave a growth of 85.2%.
Work on `Cn1c2c(Cl)c(Cl)ccc2c2c(C#N)c[nH]c(=O)c21` yielded a growth of 109%.
For `C/C(=N/NC(N)=S)C(=O)O`, the growth was 102%.
With `CCCCC[C@H]1C/C=C2/C(=O)C=C[C@@H]2C/C=C\CCCC(=O)O[C@@H](CCCCC)C/C=C2/C(=O)C=C[C@@H]2C/C=C\CCCC(=O)O1` the growth was -93.1% (active).
With `C#CCn1c(C)cc(C)c(C#N)c1=O` the growth was 110%.
In the case of `N#CC1C(=N)Cc2ccccc2-c2ccccc21` (centres undefined), the growth is reported as 75.8%.
For `Cc1cc(N2CCCCC2)nc(N(CCNc2ccnc3cc(Cl)ccc23)Cc2ccco2)n1`, the growth was 46.4%.
`C[C@@H](C(=O)O)c1ccc2c3cc(Cl)ccc3n(Cc3cc(=O)oc4ccc(Cl)cc34)c2c1` showed a growth of 103%.
With `C=C1C(=O)O[C@H]2[C@H]1CC/C(COC(=O)NCc1cc3ccccc3[nH]1)=C\CC[C@@]1(C)O[C@@H]21` the growth was 1.16% (active).
With `CCOC(=O)N1CCN(CCCCOc2ccc(C(C)(C)CC)cc2)CC1` the growth was 104%.
`OCC(CO)(CCl)CCl` was tested, and the growth was 105%.
Work on `COc1ccc(-c2cc(/C=C/C(=O)c3ccc(N)cc3)[nH]n2)cc1` yielded a growth of 11.9%.
`CC(C)(C)c1nc(-c2ccc(O)c(O)c2)cs1` gave a growth of 66.3%.
`Brc1ccc(Cn2nnnc2-c2ccn(-c3ccccc3)n2)cc1` gave a growth of 85.8%.
Compound `COC(=O)C(Cc1ccccc1)n1cc(COc2nc(Cl)nc(Nc3ccc(Cl)cc3)n2)nn1` (centres undefined) has a growth of 81.5%.
With `COc1cccc(-c2nn(-c3ccccc3)cc2-c2ccnc(NCCNS(=O)(=O)c3ccccc3)c2)c1` the growth was 57.5%.
In the case of `Nc1c(C(=O)Nc2cccc3ccccc23)sc2nc3c(cc12)CCCC3`, the growth is reported as 19.3%.
With `Cn1cc(-c2csc(-c3cn(CCN)c4ccc(F)cc34)n2)c2cccnc21` the growth was 68.5%.
`COc1ccc(NC(=S)N/N=C/c2ccccc2SSCCC(=O)OC[C@H]2O[C@H](O)[C@H](O)[C@@H](O)[C@@H]2O)cc1` gave a growth of 83.9%.
With `c1ccc(-c2nc(Nc3ccc(-c4nc5ccccc5[nH]4)cc3)nc(N3CCOCC3)n2)cc1` the growth was -27.8% (active).
In the case of `COc1cnc2c(c1)C(=O)c1c-2n(CCCNC2=NCCS2)c(=O)c2cc([N+](=O)[O-])ccc12`, the growth is reported as -74.7% (active).
With `OCCNc1nc(Nc2ccc(Cl)c(Cl)c2)nc2ccccc12` the growth was 70.9%.
`Oc1ccc(CCC2CCCC(CCc3ccc(OCCF)cc3)N2)cc1` (centres undefined) was tested, and the growth was 109%.
`Cc1ccsc1-c1ccc2c(c1)COC2(CCCN(C)C)c1ccc(F)cc1` (centres undefined) was tested, and the growth was 60%.
Work on `COc1ccc(NC(=O)c2ccoc2COc2ccccc2)cc1` yielded a growth of 106%.

Each compound was assayed on K-562 leukemia in the same assay as above. Conditions: 10 µM unless noted.
`Nc1c(C(=O)Nc2c(Cl)cccc2Cl)sc2nc3c(cc12)CCCC3` was tested, and the growth was 14.8%.
`COc1cc2ncnc(Nc3ccc(OCc4cccc(F)c4)c(Cl)c3)c2cc1NC(=O)C1CCCC1` gave a growth of 91.2%.
With `O=C(N/N=C/c1ccccc1SSc1ccccc1/C=N/NC(=O)c1ccccc1)c1ccccc1` the growth was 18.3%.
Work on `C[C@@H]1CCCCCCCCC[C@H](O)C(=O)C[C@@H](SC[C@@H](O)C(=O)O)C(=O)O1` yielded a growth of 15.5%.
`C=C(C)[C@@H]1CC[C@]2(C)[C@H](CC=C3[C@@H]4CC(C)(C)CC[C@]4(C(=O)OC)CC[C@]32C)[C@@]1(C)CC/C(N)=N/O` was tested, and the growth was 23.9%.
With `C=C(C)[C@@H]1CC[C@]2(C)[C@H](CC=C3[C@@H]4CC(C)(C)CC[C@]4(C=O)CC[C@]32C)[C@@]1(C)CCCN` the growth was 1.54% (active).
With `Cc1ccc(/C=C(\C#N)c2cc3ccccc3n2C)cc1` the growth was 14.7%.
`N=C(N)c1ccc(S(N)(=O)=O)cc1` showed a growth of 106%.
In the case of `COc1ccc(-c2cc(=O)oc3ccc(Cl)cc23)cc1F`, the growth is reported as 7.21% (active).
In the case of `CCSc1sc(-c2ccc(C)cc2)nc1[P+](c1ccccc1)(c1ccccc1)c1ccccc1`, the growth is reported as 0.0447% (active).
In the case of `COC(=O)[C@]12CC[C@@H](C)[C@H](C)[C@@H]1C1=CC(=O)[C@@H]3[C@@]4(C)C[C@@H](O)[C@H](O)[C@@]5(C)COC(=C45)C[C@@]3(C)[C@]1(C)CC2`, the growth is reported as 14.2%.
In the case of `O=S(=O)(NCCNc1cc(-c2cn(-c3ccccc3)nc2-c2cccc(O)c2)ccn1)c1ccc(Br)cc1`, the growth is reported as 3.66% (active).
With `Brc1ccc2[nH]cc(-c3nc(-c4c[nH]c5ncccc45)cs3)c2c1` the growth was 4.74% (active).
Work on `Cc1ccc(-c2ccc(Nc3ccccc3)nn2)cc1S(N)(=O)=O` yielded a growth of 21.3%.
With `Cn1c2c(Cl)c(Cl)ccc2c2c(C#N)c[nH]c(=O)c21` the growth was 106%.
`C/C(=N/NC(N)=S)C(=O)O` was tested, and the growth was 55.3%.
For `CCCCC[C@H]1C/C=C2/C(=O)C=C[C@@H]2C/C=C\CCCC(=O)O[C@@H](CCCCC)C/C=C2/C(=O)C=C[C@@H]2C/C=C\CCCC(=O)O1`, the growth was -45.3% (active).
`C#CCn1c(C)cc(C)c(C#N)c1=O` gave a growth of 103%.
In the case of `N#CC1C(=N)Cc2ccccc2-c2ccccc21` (centres undefined), the growth is reported as 16%.
`Cc1cc(N2CCCCC2)nc(N(CCNc2ccnc3cc(Cl)ccc23)Cc2ccco2)n1` was tested, and the growth was 2.04% (active).
Compound `C[C@@H](C(=O)O)c1ccc2c3cc(Cl)ccc3n(Cc3cc(=O)oc4ccc(Cl)cc34)c2c1` has a growth of 98.2%.
In the case of `C=C1C(=O)O[C@H]2[C@H]1CC/C(COC(=O)NCc1cc3ccccc3[nH]1)=C\CC[C@@]1(C)O[C@@H]21`, the growth is reported as -5.26% (active).
With `CCOC(=O)N1CCN(CCCCOc2ccc(C(C)(C)CC)cc2)CC1` the growth was 68.1%.
Compound `OCC(CO)(CCl)CCl` has a growth of 106%.
For `COc1ccc(-c2cc(/C=C/C(=O)c3ccc(N)cc3)[nH]n2)cc1`, the growth was -2.07% (active).
`CC(C)(C)c1nc(-c2ccc(O)c(O)c2)cs1` showed a growth of 50%.
`Brc1ccc(Cn2nnnc2-c2ccn(-c3ccccc3)n2)cc1` showed a growth of 46.2%.
`COC(=O)C(Cc1ccccc1)n1cc(COc2nc(Cl)nc(Nc3ccc(Cl)cc3)n2)nn1` (centres undefined) gave a growth of 90.6%.
`COc1cccc(-c2nn(-c3ccccc3)cc2-c2ccnc(NCCNS(=O)(=O)c3ccccc3)c2)c1` was tested, and the growth was 6.57% (active).
With `Nc1c(C(=O)Nc2cccc3ccccc23)sc2nc3c(cc12)CCCC3` the growth was 9.59% (active).
Compound `Cn1cc(-c2csc(-c3cn(CCN)c4ccc(F)cc34)n2)c2cccnc21` has a growth of 11.4%.
With `COc1ccc(NC(=S)N/N=C/c2ccccc2SSCCC(=O)OC[C@H]2O[C@H](O)[C@H](O)[C@@H](O)[C@@H]2O)cc1` the growth was 51.6%.
In the case of `c1ccc(-c2nc(Nc3ccc(-c4nc5ccccc5[nH]4)cc3)nc(N3CCOCC3)n2)cc1`, the growth is reported as -30.1% (active).
`COc1cnc2c(c1)C(=O)c1c-2n(CCCNC2=NCCS2)c(=O)c2cc([N+](=O)[O-])ccc12` was tested, and the growth was -14.9% (active).
`OCCNc1nc(Nc2ccc(Cl)c(Cl)c2)nc2ccccc12` was tested, and the growth was 2.65% (active).
For `Oc1ccc(CCC2CCCC(CCc3ccc(OCCF)cc3)N2)cc1` (centres undefined), the growth was 66%.
In the case of `Cc1ccsc1-c1ccc2c(c1)COC2(CCCN(C)C)c1ccc(F)cc1` (centres undefined), the growth is reported as 1.22% (active).
In the case of `COc1ccc(NC(=O)c2ccoc2COc2ccccc2)cc1`, the growth is reported as 55%.
